Records with an inconclusive call do not appear. Calls of active or inactive are those of the source. Unless noted, calls follow the shape of the dose curve; as a rule, active = well fitted curve in either direction with a large enough effect (not every such curve was filed as active); inconclusive = small, poorly fitted or top-dose-only effect, or another doubt; inactive = flat fitted curve, though single readings scatter.

This note sets out measurements from PubChem BioAssay (NCATS).

In assay [1] the target is Lysosomal acid glucosylceramidase (Homo sapiens) (UniProt P04062). The assay can be described thus: Glucocerebrosidase-p2 (AID 348; in the data active = potency below about 10 µM; also: potency is read from the fitted curve at half-maximal effect). The conditions noted are these: purified GBA, blue fluorogenic substrate, 40 min. The gist of the method: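 Normal human glucocerebrosidase (0.2 nM) with blue fluorogenic substrate (80 uM final) in citrate/phosphate pH 5.9 with 10mM sodium taurocholate, 0.01% tween-20; 40 min RT, NaOH/glycine stop; fluorescence Ex 365/Em 440; AC50 from a titration from 0.6 nM upwards.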
Chain of Lysosomal acid glucosylceramidase (Homo sapiens) (P04062 whole entry, looked up): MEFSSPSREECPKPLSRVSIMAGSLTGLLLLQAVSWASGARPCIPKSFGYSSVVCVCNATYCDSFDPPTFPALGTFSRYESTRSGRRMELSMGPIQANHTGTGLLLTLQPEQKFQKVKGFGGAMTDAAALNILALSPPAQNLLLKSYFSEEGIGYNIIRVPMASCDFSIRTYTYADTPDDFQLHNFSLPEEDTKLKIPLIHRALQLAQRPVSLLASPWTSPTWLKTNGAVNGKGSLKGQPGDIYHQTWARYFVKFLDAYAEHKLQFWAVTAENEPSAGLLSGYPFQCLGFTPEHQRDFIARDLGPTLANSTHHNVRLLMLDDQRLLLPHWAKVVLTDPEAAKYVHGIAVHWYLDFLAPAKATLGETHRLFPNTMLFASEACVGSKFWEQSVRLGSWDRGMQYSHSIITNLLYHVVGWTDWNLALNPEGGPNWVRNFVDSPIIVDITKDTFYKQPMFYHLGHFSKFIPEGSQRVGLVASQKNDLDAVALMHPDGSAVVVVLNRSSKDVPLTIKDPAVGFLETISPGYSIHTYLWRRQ

Assay [2] can be described thus: AP1 Signaling Pathway (AID 357).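 Also: ME-180 reporter cells stimulated with EGF at its EC50 level; % is scaled to controls: 0 for no effect and ±100 for the full control effect.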 To be noted: ME-180 AP-1-bla reporter, EGF-induced, beta-lactamase ratio, 5 h; at 7.69 µM (top of the series) unless noted. The essentials:
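A ratiometric CCF4 readout (405 nm excitation; 460 and 530 nm emission) quantified AP-1-driven beta-lactamase in ME-180 cells after 5 h with compound and EC50 EGF; AC50 values were derived for activators and inhibitors.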

For assay [3], the target named is Cytochrome P450 1A2 (Homo sapiens) (UniProt P05177). Briefly: p450-cyp1a2 (AID 410; calls by dose curve; also: potency is read from the fitted curve at half-maximal effect;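 as to activity change, negative = inhibition: -100% = full effect of reference inhibitor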). To be noted: recombinant CYP1A2, luciferin-ME demethylation, luminescence; series mostly up to 57 µM. The essentials:
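Read-out is luminescence from luciferin produced by CYP1A2 demethylation of Luciferin-ME (100uM, at Km). Detection reagent stopped the 60 min NADPH-dependent reaction; signals were normalized to 57 uM furafylline.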

The nature of assay [4]: Stat Signaling Pathway (AID 446).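 Also: ME-180 cervical cancer cells given 40 pM IL-6 alongside compound; SIE-controlled beta-lactamase reporter measured as 460/530 nm FRET emission ratio; % is scaled to controls: 0 for no effect and ±100 for the full control effect.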 The conditions noted are these: ME-180 SIE beta-lactamase reporter, IL-6 stimulated, 5 h; at 7.69 µM (top of the series) unless noted. The gist of the method:
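Emission at 460 and 530 nm (excitation 405 nm) reports SIE-controlled beta-lactamase in ME-180 cells. Cells received compound with 40 pM IL-6 for 5 hrs at 37 C; data scaled between 300 pM IL-6 and 125 nM JAK-inhibitor controls.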

Assay [5] has as its target Glucocorticoid receptor (Homo sapiens) (UniProt P04150). Briefly: GR-EFC Redistribution (AID 451; calls by dose curve; also: potency is read from the fitted curve at half-maximal effect). The conditions noted are these: CHO-K1 GR-EFC translocation, beta-gal luminescence, 2 h. The gist of the method: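 CHO-K1 cells stably expressing nuclear-localized β-gal enzyme acceptor and GR fused C-terminally to the enzyme donor fragment; ligand-driven nuclear translocation restores β-gal by complementation. Compounds titrated up to 46 uM final, 2 h at 37 °C; luminescence read.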

Assay [6] deals with Mitogen-activated protein kinase 10 (Mus musculus) (UniProt Q61831). Briefly: JNK3 AlphaScreen Assay (AID 530).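 Also: kinase came from lysate of stimulated human HepG2 cells; signal reports phosphorylation of biotinylated GST-cJun 1-79 at Ser73 with 10 µM ATP; % is scaled to controls: 0 for no effect and ±100 for the full control effect.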 The conditions noted are these: JNK3 lysate, c-Jun phosphorylation; series mostly up to 57.1 µM. The essentials:
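Biotinylated GST-cJun(1-79) served as substrate for JNK3 in HepG2 lysates stimulated with IL-1beta and TNF-alpha. ATP was 10 uM final, pH 7.6. Ser73 phosphorylation was quantified by AlphaScreen (680 nm excitation).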
On the technique in general: Alpha assays give light when donor and acceptor beads are brought close together.

The target of assay [7] is 3',5'-cyclic-AMP phosphodiesterase 4B (Homo sapiens) (UniProt Q07343). The assay can be described thus: qHTS Assay for Inhibitors of PDE-IV (AID 607; active = well fitted activation curve with a large enough effect in the main read-out, with a control signal flat, not every such curve was filed as active; also: % of control where 0% means no effect). The conditions noted are these: HEK293 ACTOne CNG channel cells, membrane potential fluorescence; series mostly up to 22.9 µM. The essentials:
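The readout is membrane depolarisation from a cAMP-sensing CNG channel, detected with a potential dye at ex 535/em 590. Cells were HEK293-derived (endogenous PDE-IV) at 1000 cells/well, titrated up to 22.9 uM final.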
(In general: In qHTS, concentration-response curves come from the screen itself.)

For assay [8], the target named is Cytochrome P450 3A4 (Homo sapiens) (UniProt P08684). The assay can be described thus: qHTS Assay for Activators of Cytochrome P450 3A4 (AID 885; active = well fitted curve in the direction sought with a large enough effect; an effect the other way counts as inactive or inconclusive; also: nearly all actives have a fitted effect of over 65% in size). The conditions noted are these: recombinant CYP3A4, Luciferin-PPXE luminescence, 60 min; series mostly up to 57.1 µM. The gist of the method:
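Activators are scored by enhanced luminescence from CYP3A4 conversion of luciferin-PPXE (25uM, equal to KM) to luciferin, after 60 min at RT with an NADPH-regenerating system.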

Assay [9] can be described thus: qHTS Assay for Lipid Storage Modulators (AID 1519; calls by dose curve). The conditions noted are these: Drosophila S3 cells, BODIPY lipid droplet/cell ratio, laser cytometry, cells loaded with oleic acid; for activity change, negative = inhibition: at 57.5 µM (top of the series). The essentials:
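Cells seeded at 5,000 per well were treated with compounds over a concentration series and loaded with oleic acid (400 uM, as added). Lipid droplet fluorescence (488 nm excitation, 500-530 nm channel) was read by laser-scanning cytometry and normalized to 20 uM Triacsin C.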

Assay [10] is described as follows: Primary qHTS for small molecule stabilizers of the endoplasmic reticulum resident proteome: Secreted ER Calcium Modulated Protein (SERCaMP) assay (AID 1508630; active = well fitted curve in the direction sought with a large enough effect; an effect the other way counts as inactive or inconclusive; also: % is scaled to controls: 0 for no effect and ±100 for the full control effect). The conditions noted are these: SH-SY5Y GLuc-SERCaMP (Gaussia luciferase released on ER calcium loss) secretion, thapsigargin, luminescence; series mostly up to 38.4 µM. The gist of the method: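 The SH-SY5Y reporter protocol was run at 3 concentrations up to 38.3 uM (primary) or 11 concentrations (follow-up): 16 h compound, 100 nM thapsigargin for 4 h, then extracellular luciferase luminescence.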

For assay [11], the target named is Cytochrome P450 2D6 (Homo sapiens) (UniProt P10635). The assay can be described thus: qHTS Assay for Inhibitors and Substrates of Cytochrome P450 2D6 (AID 891; active = well fitted curve in the direction sought with a large enough effect; an effect the other way counts as inactive or inconclusive; also: potency is read from the fitted curve at half-maximal effect; nearly all actives have a fitted effect of over 60% in size). The conditions noted are these: recombinant CYP2D6, luciferin-ME EGE luminescence; series mostly up to 57.1 µM. The essentials: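 Luminescent read-out of luciferin formed by 5 nM human CYP2D6 demethylating 30 uM Luciferin-ME EGE (Km level) over 60 min at room temperature after NADPH regeneration addition. Data normalized to full inhibition by 1.43 uM quinidine.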
Chain of Cytochrome P450 2D6 (Homo sapiens) (P10635 whole entry, looked up): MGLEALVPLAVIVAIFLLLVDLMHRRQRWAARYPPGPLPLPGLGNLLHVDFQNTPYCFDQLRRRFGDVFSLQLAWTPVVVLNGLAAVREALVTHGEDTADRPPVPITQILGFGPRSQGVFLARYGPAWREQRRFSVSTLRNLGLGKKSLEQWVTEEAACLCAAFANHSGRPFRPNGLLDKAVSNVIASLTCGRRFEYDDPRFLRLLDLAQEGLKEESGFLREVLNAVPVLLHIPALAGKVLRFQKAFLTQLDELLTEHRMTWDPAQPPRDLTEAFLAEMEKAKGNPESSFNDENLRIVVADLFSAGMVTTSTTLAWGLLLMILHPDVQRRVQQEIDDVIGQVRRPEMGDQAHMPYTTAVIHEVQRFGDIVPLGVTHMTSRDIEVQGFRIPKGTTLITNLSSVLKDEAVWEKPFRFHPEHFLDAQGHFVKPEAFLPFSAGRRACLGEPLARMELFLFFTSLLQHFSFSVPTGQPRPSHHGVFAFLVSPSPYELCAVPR

Assay [12] can be described thus: qHTS Assay for Identification of Small Molecule Agonists for Hypoxia Response Element Signaling Pathway (AID 914; active = well fitted activation curve with a large enough effect in the signal ratio, with a control signal flat, not every such curve was filed as active; the % refers to the signal ratio; also: % of control where 0% means no effect). To be noted: ME-180 (cervical carcinoma) HRE-bla reporter, beta-lactamase ratio, CoCl2, 17 h; activation: stronger effect = higher value. The essentials: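 In Opti-MEM containing 0.5% dialyzed FBS and 10 mM HEPES, ME-180 HRE-bla cells received a compound titration and EC50 CoCl2. They were incubated 17 hours, then CCF4-loaded 2.5 hours at room temperature before ratio reading.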

[13] abbreviates: measured here: cell count channel max response.
[14] abbreviates: measured here: lipid channel max response.

Chain of 3',5'-cyclic-AMP phosphodiesterase 4B (Homo sapiens) (Q07343 whole entry, looked up): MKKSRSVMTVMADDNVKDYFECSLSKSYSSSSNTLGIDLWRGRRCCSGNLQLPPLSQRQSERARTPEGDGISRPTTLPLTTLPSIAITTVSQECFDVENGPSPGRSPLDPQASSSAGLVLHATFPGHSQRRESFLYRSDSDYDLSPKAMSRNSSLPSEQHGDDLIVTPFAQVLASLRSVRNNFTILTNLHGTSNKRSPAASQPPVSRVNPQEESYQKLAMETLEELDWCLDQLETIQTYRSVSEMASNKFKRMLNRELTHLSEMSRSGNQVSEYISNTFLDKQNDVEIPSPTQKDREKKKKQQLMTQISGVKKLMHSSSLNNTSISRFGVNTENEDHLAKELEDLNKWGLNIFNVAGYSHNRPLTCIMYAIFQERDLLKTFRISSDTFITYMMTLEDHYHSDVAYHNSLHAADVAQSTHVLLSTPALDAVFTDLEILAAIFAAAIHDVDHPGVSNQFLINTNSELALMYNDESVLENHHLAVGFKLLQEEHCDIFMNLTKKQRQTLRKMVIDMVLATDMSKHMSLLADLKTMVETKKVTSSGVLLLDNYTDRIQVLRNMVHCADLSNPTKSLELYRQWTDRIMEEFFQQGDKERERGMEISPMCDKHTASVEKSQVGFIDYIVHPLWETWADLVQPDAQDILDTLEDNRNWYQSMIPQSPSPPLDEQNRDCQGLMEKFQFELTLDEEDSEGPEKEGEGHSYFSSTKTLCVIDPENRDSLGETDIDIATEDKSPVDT
Chain of Cytochrome P450 1A2 (Homo sapiens) (P05177 whole entry, looked up): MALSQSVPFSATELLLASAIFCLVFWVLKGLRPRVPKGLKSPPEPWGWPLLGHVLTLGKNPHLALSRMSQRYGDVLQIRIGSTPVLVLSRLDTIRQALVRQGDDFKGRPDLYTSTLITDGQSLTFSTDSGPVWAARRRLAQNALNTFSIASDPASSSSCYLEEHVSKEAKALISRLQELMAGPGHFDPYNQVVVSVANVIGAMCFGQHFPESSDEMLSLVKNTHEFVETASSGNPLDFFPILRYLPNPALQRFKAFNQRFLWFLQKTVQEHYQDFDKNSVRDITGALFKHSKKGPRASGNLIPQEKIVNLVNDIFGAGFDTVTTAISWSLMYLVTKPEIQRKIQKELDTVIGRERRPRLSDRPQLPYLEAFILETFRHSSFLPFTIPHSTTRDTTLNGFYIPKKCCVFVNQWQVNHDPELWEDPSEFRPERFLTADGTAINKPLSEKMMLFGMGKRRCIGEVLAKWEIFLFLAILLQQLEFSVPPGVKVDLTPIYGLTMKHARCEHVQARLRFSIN
Chain of Glucocorticoid receptor (Homo sapiens) (P04150 whole entry, looked up, the tested form may be a part): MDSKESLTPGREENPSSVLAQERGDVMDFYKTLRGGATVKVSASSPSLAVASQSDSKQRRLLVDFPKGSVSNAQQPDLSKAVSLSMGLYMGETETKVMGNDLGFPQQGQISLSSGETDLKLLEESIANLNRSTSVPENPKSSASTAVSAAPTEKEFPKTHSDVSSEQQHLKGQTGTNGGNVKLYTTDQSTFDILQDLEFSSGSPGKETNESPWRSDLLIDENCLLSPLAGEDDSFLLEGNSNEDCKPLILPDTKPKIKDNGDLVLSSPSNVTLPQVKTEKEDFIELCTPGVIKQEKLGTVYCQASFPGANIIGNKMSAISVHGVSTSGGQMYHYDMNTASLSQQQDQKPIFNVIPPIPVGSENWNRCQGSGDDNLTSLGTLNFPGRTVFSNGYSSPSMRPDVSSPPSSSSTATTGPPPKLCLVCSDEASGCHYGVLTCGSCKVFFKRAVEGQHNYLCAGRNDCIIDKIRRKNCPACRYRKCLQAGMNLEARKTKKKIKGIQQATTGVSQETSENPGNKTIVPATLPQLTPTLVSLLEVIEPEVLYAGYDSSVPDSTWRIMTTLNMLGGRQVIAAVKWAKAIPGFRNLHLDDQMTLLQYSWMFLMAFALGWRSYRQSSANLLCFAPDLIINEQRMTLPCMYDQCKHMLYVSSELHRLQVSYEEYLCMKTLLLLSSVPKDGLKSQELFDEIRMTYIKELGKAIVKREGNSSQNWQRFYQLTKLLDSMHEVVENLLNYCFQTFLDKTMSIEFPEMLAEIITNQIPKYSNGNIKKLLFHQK
Chain of Cytochrome P450 3A4 (Homo sapiens) (P08684 whole entry, looked up): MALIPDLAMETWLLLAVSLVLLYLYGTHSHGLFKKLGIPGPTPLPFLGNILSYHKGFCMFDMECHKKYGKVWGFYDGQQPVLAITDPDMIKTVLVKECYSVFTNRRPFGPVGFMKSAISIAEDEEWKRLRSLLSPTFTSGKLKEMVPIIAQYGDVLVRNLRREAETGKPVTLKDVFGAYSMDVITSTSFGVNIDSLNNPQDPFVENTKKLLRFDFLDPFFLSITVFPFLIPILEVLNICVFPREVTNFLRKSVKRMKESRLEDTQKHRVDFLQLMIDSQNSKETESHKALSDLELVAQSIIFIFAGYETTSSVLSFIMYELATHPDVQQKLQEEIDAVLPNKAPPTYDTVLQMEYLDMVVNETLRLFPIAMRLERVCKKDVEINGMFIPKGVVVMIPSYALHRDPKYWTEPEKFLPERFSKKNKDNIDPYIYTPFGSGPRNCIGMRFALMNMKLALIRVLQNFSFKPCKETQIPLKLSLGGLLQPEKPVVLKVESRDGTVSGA

For `CC(C)CN1CCCC2(CCN(C(=O)c3cccc(F)c3)CC2)C1`, the Potency is > 11.4 µM (inactive) in [1] and > 46 µM (inactive) in [5]. Further, the activity change, negative = inhibition in assay [2] is -3.93% (inactive); in assay [9] it was 2.15% (inactive). Also, the Potency entry in assay [3], in [6], in assay [7] and in assay [8] was “inactive” throughout. Also, the activity, negative = inhibition in assay [4] is -0.516% (inactive). The max response is 18.6% in assay [9] (setting [13]) and 24.2% in [9] (setting [14]). In addition, the result in assay [10] was inactive.
In the case of `COc1ccccc1CN1CCCC2(CCN(C(C)=O)CC2)C1`, the Potency is > 11.4 µM (inactive) in assay [1], 25.1 µM (active) in assay [3], > 46 µM (inactive) in [5] and 3.16 µM (active) in [11]. In addition, the activity change, negative = inhibition is 0.608% (inactive) in [2] and 0.567% (inactive) in assay [9]. In assay [4], the activity, negative = inhibition was 9.98% (inactive). The Potency entry in [6] and in assay [7] was “inactive” in each case. In addition, the max response turned out to be 7.93% in assay [9] (setting [13]) and 13% in [9] (setting [14]). In addition, in assay [10], the result was inactive.
For `COC(=O)N1CCC2(CCCN(Cc3ccc(C#N)cc3)C2)CC1`, the Potency was > 11.4 µM (inactive) in assay [1], > 46 µM (inactive) in assay [5] and 0.316 µM (active) in assay [11]. Moreover, the activity change, negative = inhibition is -3.68% (inactive) in assay [2] and -1.17% (inactive) in assay [9]. The Potency result in assay [3], in assay [6], in assay [7] and in assay [8] was “inactive” in each case. In assay [4], the activity, negative = inhibition was -2.36% (inactive). For the same compound, the figures for the max response in assay [9] (setting [13]) and in assay [9] (setting [14]) were 13.4% and 12.9%, respectively. In addition, the outcome in [10] was inactive.
With `CC(C)CN1CCC2(CC1)CCN(C(=O)c1ccncc1)CC2`, the Potency in [1] is > 11.4 µM (inactive); in [5] it was > 46 µM (inactive); in assay [11] it was 3.98 µM (active). In addition, the activity change, negative = inhibition was -3.14% (inactive) in assay [2] and 0.393% (inactive) in assay [9]. The Potency result in [3], in [6], in assay [7] and in assay [8] was “inactive” throughout. Further, the activity, negative = inhibition in [4] was -5.7% (inactive). For the same compound, the max response in assay [9] (setting [13]) was 14.2%; in assay [9] (setting [14]) it was 14.7%. Also, the result in assay [10] was inactive.
As to `CC(C)CN1CCCC2(CCN(C(=O)c3csnn3)CC2)C1`, the figures for the Potency in assay [1], in [5] and in [11] were > 11.4 µM (inactive), > 46 µM (inactive) and 5.01 µM (active), respectively. Besides, the results for the activity change, negative = inhibition in assay [2] and in assay [9] were 1.87% (inactive) and 2.3% (inactive), respectively. Besides, the Potency result in assay [3], in [6], in assay [7] and in assay [8] was “inactive” in each case. In addition, in assay [4], the activity, negative = inhibition was -5.65% (inactive). The figures for the max response in [9] (setting [13]) and in [9] (setting [14]) were 15.1% and 21%, respectively. The result in assay [10] was inactive.
As for `Cc1noc(C)c1C(=O)N1CCC2(CCN(Cc3ccncc3)CC2)CC1`, the Potency in assay [1] is > 11.4 µM (inactive); in [5], > 46 µM (inactive). The activity change, negative = inhibition in assay [2] is 5.66% (inactive); in assay [9], 4.47% (inactive). Also, the Potency entry in assay [3], in [6], in assay [7] and in assay [8] was “inactive” in each case. Moreover, in assay [4], the activity, negative = inhibition is -5.26% (inactive). Also, the activation in assay [12] was 14.4% (inactive). Besides, the max response in [9] (setting [13]) was 0.0469%; in assay [9] (setting [14]) it was 9.36%. In addition, the result in [10] was inactive.
Consider `COCC(=O)N1CCC[C@@]2(CCN(C(c3ccccc3)c3ccccc3)C2)C1`, for which the Potency in assay [1] was > 11.4 µM (inactive); in assay [3], 12.6 µM (active); in [5] it was > 46 µM (inactive); in [11], 6.31 µM (active). The figures for the activity change, negative = inhibition in [2] and in assay [9] were 0.34% (inactive) and -13.8% (inactive), respectively. Besides, the activity, negative = inhibition in [4] is -0.903% (inactive). In addition, the Potency entry in assay [6], in assay [7] and in assay [8] was “inactive” throughout. Also, the max response in [9] (setting [13]) was -8.5%; in assay [9] (setting [14]) it was -21.2%. In addition, the result in [10] was inactive.
